Source: PubChem BioAssay AID2501 (Southern Research Specialized Biocontainment Screening …, 2010)
Hit rate of the full screen: of about 2,200 compounds, about 1,200 (55%) were called active. No cut-off is given here; in the data, nearly all actives have IC50 up to about 92 µM. So high a share suggests a set chosen from earlier hits. This is one part of the list.

experiment: counter assay for TAg ATPase ADP read-out – biochemical, ADP-Hunter, fluorescence, counter-screen (AID 2501); details: series mostly up to 100 µM;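 note: purified T antigen ATPase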

SMILES	IC50
COc1cc(/C=N/NC(=O)CCn2nnc3ccccc32)ccc1O	3.56 µM (active)
CCn1c(Cc2ccccc2)nnc1SCC(=O)Nc1ccc(N2CCOCC2)c(Cl)c1	inactive
CN(C)c1ccc(N/C=C/C(=O)C(F)(F)F)cc1	8.86 µM (active)
C#CCOCCOCCOCCNc1nc(N2CCN(C(=O)CCCCCCCCCCNC(=O)[C@H]([C@@H](C)CC)n3cc(CCCCCN)nn3)CC2)nc(N2CCN(C(=O)CCCCCCCCCCNC(=O)[C@@H]([C@H](C)CC)n3cc(CCCCCN)nn3)CC2)n1	inactive
CCOc1cc(C(c2c(C)[nH][nH]c2=O)c2c(C)[nH][nH]c2=O)ccc1O	4.65 µM (active)
Cc1ccc(N/C(C(Cl)=C(Cl)Cl)=C(/Cl)[N+](=O)[O-])c(C)c1	inactive
O=C1C=CC(=O)N1c1ccc(O)cc1	inactive
COC/C=C/C1=CC2=CC(=O)C(C)(OC(=O)CCC(=O)OC)C(=O)C2=CO1 (stereo unspecified)	inactive
O=C(O)c1ccc(COc2ccccc2C=C2C(=O)c3ccccc3C2=O)cc1	inactive
CCOC(=O)CC(=O)CSc1nc(N)c(C#N)c(-c2ccc(Cl)cc2)c1C#N	inactive
O=C(Cc1nnc(NC(=O)c2ccccc2)s1)N/N=C\c1ccc(O)c(O)c1	1.55 µM (active)
Oc1ccc(Nc2nc(NCC3CCCO3)c3ccccc3n2)cc1 (stereo unspecified)	5.81 µM (active)
Oc1ccc(/C=N/Nc2nccnc2Cl)c(O)c1	11.8 µM (active)
C/C(=N\NC(=O)Cn1cc([N+](=O)[O-])cn1)c1ccc(O)cc1	10.7 µM (active)
COc1ccc(N2CSC3=C(C#N)C(c4ccc(OC)c(OC)c4)CC(=O)N3C2)c(OC)c1 (stereo unspecified)	24.8 µM (active)
CCOC(=O)c1c(N2C(=O)Nc3cc(Cl)c(Cl)cc3N2O)sc2c1CCCCC2	inactive

SMILES	IC50
COc1cc(/C=C/C(=O)OCC(=O)N2CC(=O)Nc3ccccc32)ccc1O	6.1 µM (active)
Cc1ccc(Nc2nc(-c3ccc(O)c(O)c3)cs2)nc1	8.68 µM (active)
Oc1cccc(/C=N/NC(=S)Nc2cccnc2)c1O	8.21 µM (active)
COCC(C)NC(=O)c1cccc([N+](=O)[O-])c1 (stereo unspecified)	inactive
CCOc1cc(/C=N/Nc2ncnc(Cl)c2N)ccc1O	3.29 µM (active)
COc1ccc(CCNC(=O)CSc2nncs2)cc1	inactive
C=Cc1ccc2c(c1)OCCOCCOCCOCCOCCO2	inactive
CCCC[C@@H]1CN=C(N)N1CCc1cc(C(F)(F)F)cc(C(F)(F)F)c1	inactive
N#C/C(=C\c1ccc(O)c(O)c1)C(=O)c1ccc(O)c(O)c1	3.24 µM (active)
O=c1c2c(-c3ccco3)csc2nc(SCc2cn3cccnc3n2)n1-c1ccccc1	inactive
Oc1ccc(/C=N/NC(=S)Nc2cccnc2)cc1	0.9 µM (active)
COc1ccccc1CN1CC(C(=O)NCc2ncccc2C)CCC1=O (stereo unspecified)	inactive
COc1ccccc1NC(=O)Oc1ccc(NC(=O)c2ccco2)cc1	3.94 µM (active)
CCOc1ccc2ccccc2c1C(=O)N[C@@H]1C(=O)N2[C@@H]1SC(C)(C)[C@@H]2C(=O)O	inactive
COc1ccc(-c2nnc(SCC(=O)c3ccc[nH]3)n2-c2ccccc2)cc1	inactive
